Here are results for 12 compounds from PubChem BioAssay (NCATS).

Each structure is given as a SMILES string. Records with an inconclusive call do not appear. Active and inactive are the calls of the source. Calls follow the shape of the dose curve; as a rule, active = well fitted cell-killing curve with a large enough effect; inconclusive = small, poorly fitted or top-dose-only effect, or effect the other way; inactive = no such curve, though single readings can be large or run the other way.
Potency is read from the fitted curve at half-maximal effect.

This test can be described thus: Quantitative High-Throughput drug screen in 47 multiple myeloma cell lines against the NCATS MIPE library collection: MM1S_ATCC cell viability assay (AID 1918980). Also: nearly all actives have a fitted effect of over 45% in size. The note with it: MM1S myeloma viability, CellTiter-Glo ATP luminescence, 48 h; series mostly up to 45.8 µM. In a few lines:
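Cells were exposed to library compounds for 48 hours, after which ATP was measured by CellTiter-Glo. Signal was taken as median relative luminescence units.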
Turning to `O=C(Nc1ncc(-c2cc(C(F)F)nn2-c2c(Cl)cccc2Cl)s1)C1CC1`, the Potency was 1.48 µM (active). With `Cc1[nH]nc2ccc(-c3cncc(OC[C@@H](N)Cc4ccccc4)c3)cc12` the figure was 0.935 µM (active); with `Nc1ncnc2c1c(-c1cccc(OCc3ccccc3)c1)cn2C1CC(CN2CCCC2)C1` (configuration not stated), 1.87 µM (active); with `COc1cc(C)c(Sc2cnc(NC(=O)c3ccc(CNC(C)C(C)C)cc3)s2)cc1C(=O)N1CCN(C(C)=O)CC1` (configuration not stated), 16.6 µM (active). As to `COc1cc2c(Oc3ccc(-c4cnc(Nc5ccc(F)cc5)n(C)c4=O)cc3F)ccnc2cc1OCCCN1CCOCC1`, the Potency was 9.35 µM (active). As for `C[C@@H]1COC(Nc2ccc3ncnc(Nc4ccc(OCc5nccs5)c(Cl)c4)c3c2)=N1`, the Potency is 4.18 µM (active). For the compound `Cc1cc(C(=O)N2CCN(c3cccc(Cl)c3)CC2)n(-c2ccccc2)n1`, the Potency is 16.6 µM (active).

With `CC(C)c1ccccc1Cc1cc(C(=O)Nc2ccc(S(=O)(=O)c3ccccc3C(C)(C)C)cc2)c(O)c(O)c1O`, the Potency is 11.8 µM (active). `Nc1ccn([C@@H]2O[C@H](CO)[C@H](O)C2(F)F)c(=O)n1`: the Potency was 0.0187 µM (active).

For the compound `O=C(CCCCCCC(=O)Nc1ccc([C@H]2O[C@@H](CSc3nc(-c4ccccc4)c(-c4ccccc4)o3)C[C@@H](c3ccc(CO)cc3)O2)cc1)NO`, the Potency is 9.35 µM (active). As to `COc1cc2ncnc(Nc3ccc(F)c(Cl)c3)c2cc1NC(=O)C=CCN1CCCCC1`, the Potency was 13.2 µM (active). Turning to `C#Cc1cccc(Nc2ncnc3cc(OC)c(OCCCCCCC(=O)NO)cc23)c1`, the Potency was 0.0235 µM (active).
